Source: PubChem BioAssay (NCI)
The panel holds about 83,000 compounds, 20% with a hit somewhere; the sample as a whole holds those more often.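 Cells were grown in 96-well plates and exposed to the test compound at a single concentration for 48 hours; results are reported as percent growth, with values below 10 considered active.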 Values without a mark were called inactive. The source made the active and inactive calls.

How the values were obtained:
Experiment in all cases: NCI-60 one-dose screen, 48 h (100 = growth as untreated, 0 = no growth, -100 = all killed)
Conditions in all cases: 10 µM unless noted
[1] = tested on: NCI-H23 lung
[2] = tested on: NCI-H226 lung
[3] = tested on: NCI-H322M lung
[4] = tested on: HOP-62 NSCLC
[5] = tested on: NCI-H460 lung
[6] = tested on: HOP-92 NSCLC
[7] = tested on: NCI-H522 lung
[8] = tested on: A549/ATCC NSCLC
[9] = tested on: 786-0 renal
[10] = tested on: COLO 205 colon
[11] = tested on: DU-145 prostate
[12] = tested on: K-562 leukemia
[13] = tested on: MALME-3M melanoma
[14] = tested on: MDA-MB-231 breast
[15] = tested on: RXF 393 renal
[16] = tested on: SF-268 CNS
[17] = tested on: SF-295 CNS
[18] = tested on: SF-539 CNS
[19] = tested on: UACC-257 melanoma
[20] = tested on: M14 melanoma

Structure (SMILES) | growth [1] | growth [2] | growth [3] | growth [4] | growth [5] | growth [6] | growth [7] | growth [8] | growth [9] | growth [10] | growth [11] | growth [12] | growth [13] | growth [14] | growth [15] | growth [16] | growth [17] | growth [18] | growth [19] | growth [20]
COc1ccc(NC(=O)Cn2c(/C=C/c3cccc(Br)c3)nc3ccccc3c2=O)cc1 | 59.3% | 6.61% (active) | 58.1% | 2.11% (active) | 32% | 11% | 42.6% | 16.5% | -44.4% (active) | 70.4% | 79.1% | 86.3% | 48.7% | -38.4% (active) | -16.3% (active) | 65.2% | 48.9% | -23.4% (active) | 71.1% | 50.2%
Nc1ccc(-c2ccc3ncnc(N4CCc5cc(F)c(Cl)cc54)c3c2)cn1 | 29.4% | 18.4% | -2.2% (active) | 37.5% | 25.6% | 1.25% (active) | 15.4% | 14.2% | -69.8% (active) | 50% | 5.3% (active) | 12.9% | 3.74% (active) | 18.4% | -19.2% (active) | 24% | 7.68% (active) | 24.9% | 43.1% | 13.5%
COc1cc(C2CC(c3cc(OC)c(OC)c(OC)c3)=Nc3c(N)nc(N)nc3N2)ccc1Oc1nc(Nc2ccc(F)cc2)nc(N(C)C)n1 (stereo not given) | 89.8% | 106% | 94.4% | 99.9% | 42.8% | 38.1% | 56.8% | 52.9% | 36.6% | 73.9% | 70.7% | 15.1% | 78.6% | 24.6% | 26.5% | 63.5% | 61.3% | 62% | 58.9% | 66.5%
O=CNc1ccc(-n2cnc3cc(-c4ccc(O)cc4)ccc32)cc1 | 86.5% | 83.5% | 91.1% | 85.6% | 87.4% | 96.5% | 82.1% | 86.9% | 101% | 136% | 86.7% | 64.7% | 65.9% | 108% | 86.5% | 84.6% | 103% | 60.5% | 98.8% | 91.5%
COc1cc(/C=C/C(=O)c2cnn(-c3cc(=O)[nH]c4ccc(Br)cc34)c2C)cc(OC)c1OC | -63.4% (active) | -28% (active) | 4.7% (active) | -9.41% (active) | -60.4% (active) | 25.7% | -89.1% (active) | 8.86% (active) | -73% (active) | -80.7% (active) | -83.4% (active) | -0.439% (active) | -42.4% (active) | -34.3% (active) | -76.2% (active) | -16.4% (active) | -61.8% (active) | -78.8% (active) | -30.3% (active) | -49.8% (active)
O=C(CSc1nc2ccccc2c(=O)[nH]1)Nc1ccccc1C(=O)O | 104% | 102% | 101% | 97.8% | 118% | 118% | 107% | 112% | 107% | 124% | 129% | 97.8% | 79.4% | 94.6% | 99.4% | 94.1% | 101% | 92.7% | 103% | 105%
CC1CCc2c(sc3nc(SCC(=O)c4cccc([N+](=O)[O-])c4)n(-c4ccccc4)c(=O)c23)C1 (stereo not given) | 47.4% | 66.6% | 97.9% | 77.7% | 97.1% | 85.5% | 54.3% | 89.7% | 56.6% | 106% | 63.1% | 57.1% | 111% | 10.1% | 99.9% | 73.2% | 74.2% | -10.9% (active) | 97.8% | 80.6%
CCN1C(=O)N(CC)C2NNC(Sc3c(C(=O)O)c4ccccc4n(CCC(C)C)c3=O)=NC21 (stereo not given) | 10.7% | 30.4% | 52.9% | 27.3% | -7.83% (active) | 49.4% | -21.7% (active) | 12.4% | 16% | -20.8% (active) | 17.7% | 6.37% (active) | 46.5% | 10.9% | -1.23% (active) | 49.3% | -16.5% (active) | -53.4% (active) | 40% | 12.1%
